Outcome and AC50 data for 40 molecules are collected here from PubChem BioAssay (EPA / NIEHS).

Usually AC50 stands for the concentration at which the activity in the assay is half-maximal.

The source made the active and inactive calls. Rule for the calls: active = hit-call score of the fitted dose curve at least 0.9, where 1 is the maximum; inactive = score below 0.9.

Read-out in the assay: Forkhead box O1 (FOXO1), FOXO1 (gene 2308)
The assay is described as follows: LTEA_HepaRG_FOXO1: Life Technologies and Expression Analysis (LTEA) Assay for Forkhead box O1 (FOXO1) using HepaRG (AID 2283456). Particulars: mRNA level, 48 h; actives raise or lower the signal. On the procedure: LTEA_HepaRG is a cell based, multiplexed-readout assay that uses HepaRG, a human liver cell line, with measurements taken at 48 hours after chemical dosing on a 96-well plate.LTEA_HepaRG_FOXO1 is one of 102 assay component(s) measured in the LTEA HepaRG cell culture assay. It is a marker of Cell proliferation, survival, death.Data from the assay component LTEA_HepaRG_FOXO1 was analyzed into 1 endpoint. This assay endpoint, LTEA_HepaRG_FOXO1, was analyzed with bidirectional fitting relative to DMSO as the negative control and baseline of activity. Using a type of inducible reporter, measures of mRNA induction for gain or loss-of-signal activity can be used to understand regulation of transcription factor activity. To generalize the intended target to other relatable targets, this assay endpoint is annotated to the dna binding intended target family, where the subfamily is forkhead box protein.
A total of 1060 chemcials from the ToxCast library were tested in eight-point concentration-response experiments. Cell culture and cytotoxicity assays were conducted at Thermo Fisher Scientific's Custom Services facility (Madison, WI). A single lot of human HepaRG cells (Thermo Fisher Scientific, Frederick, MD) was used for the cell culture experiments. 96-well format collagen type I coated plates of human HepaRG cells were prepared using established methods. Briefly, cryopreserved HepaRG cells were thawed, plated at a density of approximately 100,000 cells/well in HepaRG Thaw, Plate, and General Purpose media (HPRG770, Thermo Fisher Scientific), and incubated for 48 hours. 0.5% DMSO was selected as vehicle control to balance the requisite need of DMSO in HepaRG cultures to maintain differentiation (for example, baseline metabolism, proportions of hepatocytes vs. cholangiocytes), while enabling further hepatic receptor pathway activation (for example, PXR and CAR) in response to chemical exposure. 48 hours after plating, the culture medium was replaced with HepaRG Serum-Free Incudtion Media. Cells were exposed to each test chemical in duplicate and maintained in CO2 incubators for another 48 hours. Chemical plates were thawed to room temperature and 200x concentrations of treatment groups were prepared. 8-point conentration-reponse curves were made with the highest exposure at 100 uM, followed by half-log dilutions, all in 0.5% DMSO. Each test plate contained variouse controls, induction positive controls (1mM phenobarbital), cytotoxicity positive controls ([…] aflatoxin B1), vehicle controls (0.5% DMSO), and total lysis controls (0.5% DMSO). Cell morphology images were taken using an Essen IncuCyte FLR automated microscope, with six 96-well plates imaged in about 24 minutes. Images were captured and exported and JPEG files. Spent culture media was transfered to black-well plates for the LDH assay, and remaining media was sorted at -80 C for later use. Cells were treated with RLT buffer and frozen until shipped for gene expression analysis. Total RNA was isolated from the cell suspension in 75 uL of Buffer RLT (Qiagen, Germantown, MD 20874) by Quintiles/Expression Analysis (Durham, NC) using a custom isolation procedure. Total RNA from each plate well was transferred to a preamplification plate. Fluidigm's 96.96 Dynamic ArrayTM (Fluidigm, Amsterdam, the Netherlands) technology was used for gene expression analyses by quantitative reverse transcription polymerase chain reaction (qRT-PCR, performed by Quintiles/Expression Analysis, Durham, NC)89. Standard TaqManTM Assays (Applied Biosystems/ThermoFisher Scientific, Foster City, CA) were used to assess the expression of 93 genes selected based on their selectivity and sensitivity to important hepatic receptors known to be modulated by environmental chemicals; importance in human hepatocyte functionality; and hepatotoxicity. […]
For the molecule `CC1(C)C(C=C(Cl)Cl)C1C(=O)OC(C#N)c1cccc(Oc2ccccc2)c1` (stereo not given), the molecule was classed as inactive.
The same measure, in the same setting: the same measure for `CCCCOCN(C(=O)CCl)c1c(CC)cccc1CC`: “inactive”; for `CCC(C)n1c(=O)[nH]c(C)c(Br)c1=O` (stereo not given): “inactive”; for `COc1ccc(-c2ccccc2)cc1NNC(=O)OC(C)C`: “inactive”.
On the same count and under the same terms, with `CCN(CC)c1nc(C)cc(OP(=S)(OC)OC)n1` the entry was “inactive”.
The same measure, in the same setting: with `CCOc1nc(F)cc2nc(S(=O)(=O)Nc3c(Cl)cccc3Cl)nn12` the entry was “inactive”; with `COP(=S)(OC)Oc1ccc([N+](=O)[O-])c(C)c1`, “inactive”.
As to `Cc1c(COC(=O)[C@@H]2[C@H](/C=C(\Cl)C(F)(F)F)C2(C)C)cccc1-c1ccccc1`, the call was inactive.
Same read-out and setting: the same measure for `Clc1nc(Cl)nc(Nc2ccccc2Cl)n1`: “inactive”; for `COCC(=O)N(c1c(C)cccc1C)C(C)C(=O)OC` (stereo not given): “inactive”; for `N#Cc1c[nH]cc1-c1cccc2c1OC(F)(F)O2`: “inactive”.
Same read-out and setting: the same measure for `CC1(C)C(C(=O)OC(C#N)c2cccc(Oc3ccccc3)c2)C1(C)C` (stereo not given): “inactive”.
Consider `COCc1cnc(C2=NC(C)(C(C)C)C(=O)N2)c(C(=O)O)c1` (stereo not given), for which the outcome was inactive.
As for `CCCCC(O)(Cn1cncn1)c1ccc(Cl)cc1Cl` (stereo not given), the AC50 is 80.2 µM (active).
Take `CCNC(=O)NC(=O)C(C#N)=NOC`: the outcome was inactive.
Still for that read-out and setting: the same measure for `CC(C)(C)C(=O)C(Oc1ccc(Cl)cc1)n1cncn1` (stereo not given): “inactive”.
Still for that read-out and setting: with `CN/C(=N\[N+](=O)[O-])NCc1cnc(Cl)s1` the entry was “inactive”.
As for `CC1(C)CON(Cc2ccccc2Cl)C1=O`, the molecule was called inactive.
The same measure, in the same setting: the same measure for `COP(=S)(OC)SCn1nnc2ccccc2c1=O`: “inactive”.
Still for that read-out and setting: the same measure for `O=C(Nc1ccccc1-c1ccc(Cl)cc1)c1cccnc1Cl`: “inactive”; for `COc1cc(Cl)c(OC)cc1Cl`: “inactive”.
On the same count and under the same terms, with `COP(=O)(OC)O/C(C)=C/C(=O)N(C)C` the entry was “inactive”; with `CC1(C)CCC(=Cc2ccc(Cl)cc2)C1(O)Cn1cncn1` (stereo not given), “inactive”.
Take `CC(C)Oc1cccc(NC(=O)c2ccccc2C(F)(F)F)c1`: the molecule was called inactive.
The same measure, in the same setting: with `Cc1cc(C)nc(Nc2ccccc2)n1` the entry was “inactive”.
Still for that read-out and setting: with `C=CCOC(=O)C(C)(C)OC(=O)c1cc(-n2c(=O)cc(C(F)(F)F)n(C)c2=O)ccc1Cl` the entry was “inactive”; with `COC(=O)NS(=O)(=O)c1ccc(N)cc1`, “inactive”.
Take `CC(C)N1C(=O)c2ccccc2NS1(=O)=O`: the outcome was inactive.
Still for that read-out and setting: with `CNC(=O)N(C)c1nnc(C(C)(C)C)s1` the entry was “inactive”.
As to `O=C(O)c1c(Cl)ccc2cc(Cl)cnc12`, the call was inactive.
The same measure, in the same setting: the same measure for `CCCCC(C#N)(Cn1cncn1)c1ccc(Cl)cc1` (stereo not given): “inactive”; for `N#Cc1c(Cl)cccc1Cl`: “inactive”.
Same read-out and setting: with `C=C(C)CN(CC)c1c([N+](=O)[O-])cc(C(F)(F)F)cc1[N+](=O)[O-]` the entry was “inactive”; with `COC(=O)c1c(C(F)F)nc(C(F)(F)F)c(C2=NCCS2)c1CC(C)C`, “inactive”.
Take `CCOc1nc(C(Cl)(Cl)Cl)ns1`: the AC50 was 1 µM (active).
For `CNC(=O)Oc1cccc2ccccc12`, the call was inactive.
Same read-out and setting: the same measure for `CC(C)N1C(=O)N(c2ccccc2)CSC1=NC(C)(C)C`: “inactive”.
For the molecule `O=C1C2CC=CCC2C(=O)N1SC(Cl)(Cl)Cl` (stereo not given), the AC50 was 77.1 µM (active).
The same measure, in the same setting: the same measure for `OC(c1ccc(Cl)cc1)(c1ccc(Cl)cc1)C(Cl)(Cl)Cl`: 79.5 µM (active).
As to `CC(C)NC(=O)N1CC(=O)N(c2cc(Cl)cc(Cl)c2)C1=O`, the outcome was inactive.
